# UbGFP stabilizer: inhibits proteasome, raising ubiquitin-GFP reporter fluorescence; Ubiquitin-GFP reporter cells, proteasome inhibition, GFP fluorescence; response scale: untreated = 0%, 10 µM MG-132 = 100%; Potency, µM (doses to about 45.9 µM), inactives show at the top dose activation (GFP accumulation), actives largely listed as activators; 67,000 tested, under 10 active; AID 526; active means well fitted activation curve with a large enough effect, not every such curve was filed as active; inconclusive means small, poorly fitted or top-dose-only effect, or another doubt; inactive means no such curve, though single readings can be large or run the other way; further: potency means the concentration at half of the fitted maximal effect
#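 U2OS cells expressing ubiquitin(G76V)-GFP, seeded overnight in 0.5% FBS medium, then treated 4 hr at 37 C across 46 uM to 2.9 nM. GFP-positive cells counted by laser cytometry (488 ex/515 em); %activity scaled between basal and 10 uM MG-132.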
# HBB splice mod: hemoglobin beta splicing modulation. HBB splicing reporter cell assay, activation; EGFP reporter with mutant IVS2-654 intron; response scale: normalised to 500 nM splice-correcting PNA. Potency, µM (series often up to 46.1 µM), for inactives: at the highest dose activation, actives largely listed as activators. hit rate 0.06% among 65,000. AID 925; further: potency means the concentration at half of the fitted maximal effect; 0% is about no effect
#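 HeLa cells stably expressing EGFP interrupted by mutant beta-globin intron 2 (IVS2-654), 500/well in 2% FCS. Treated with compound for 2 days at 37C. Splicing correction scored as total well GFP intensity (488 nm excitation, 500-520 nm emission); 500 nM antisense PNA served as control.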
# Bst PK mod: alters activity of Bacillus stearothermophilus pyruvate kinase | purified pyruvate kinase, luminescence ATP production; ribose 5-phosphate activator present at AC10 | Potency, µM | hit rate 1.2% among 51,000 | AID 361; in the data active means potency below about 11 µM; inconclusive means mostly about 12 µM to 25 µM;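 the screen sought inhibitors and activators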;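 further: potency means the concentration at half of the fitted maximal effect; scaled between full activation by ribose 5 phosphate and full inhibition by luteolin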
# GFP derepression: derepresses silenced GFP locus in mouse C127i cells; AID 597; mouse C127i GFP locus derepression, cytometry, 30 h; hit rate 0.09% among 68,000; Potency, µM (series often up to 46.1 µM), inactives show top-dose GFP derepression (activation); further: % of control where 0% means no effect
#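 Locus derepression in mouse mammary C127i cells whose integrated CMV-GFP reporter is normally silent; GFP expression after 30 h compound treatment was quantified by counting fluorescent cells.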
# Luciferase inh: inhibitors of firefly luciferase; Potency, µM (series often up to 57.1 µM), for the others: at the highest dose activity change, negative = inhibition, most hits filed as inhibitors; purified firefly luciferase, luminescence, 8 min; hit rate 2.2% among 72,000; P08659; further: potency means the concentration at half of the fitted maximal effect; on the % scale 0 is the no-effect control and ±100 the full control effect; nearly all actives have a fitted effect of over 40% in size
# Target sequence (P08659 whole entry, looked up): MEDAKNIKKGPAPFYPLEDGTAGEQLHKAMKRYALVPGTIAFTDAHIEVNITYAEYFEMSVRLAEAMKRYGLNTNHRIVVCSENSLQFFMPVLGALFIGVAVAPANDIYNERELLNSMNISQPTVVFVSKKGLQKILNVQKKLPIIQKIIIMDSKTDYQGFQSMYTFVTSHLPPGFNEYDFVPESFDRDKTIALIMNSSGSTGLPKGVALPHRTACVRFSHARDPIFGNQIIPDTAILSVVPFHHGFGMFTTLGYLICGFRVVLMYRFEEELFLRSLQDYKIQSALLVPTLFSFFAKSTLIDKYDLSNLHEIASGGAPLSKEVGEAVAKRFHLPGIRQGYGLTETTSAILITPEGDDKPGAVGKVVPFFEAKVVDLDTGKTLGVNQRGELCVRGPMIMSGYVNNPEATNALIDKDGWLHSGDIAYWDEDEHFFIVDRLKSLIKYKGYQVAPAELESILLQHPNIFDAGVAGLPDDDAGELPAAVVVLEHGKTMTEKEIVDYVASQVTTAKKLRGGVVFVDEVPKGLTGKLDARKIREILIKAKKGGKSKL
#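 Inhibition of light generation by firefly luciferase from ATP and luciferin was profiled with concentration-response curves per sample, ATP held at 10 uM within the enzyme's linear range. Plates were read by luminescence after an 8-minute ambient incubation.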
# * marks the source's active call; other numbers are inactive results; i = inactive; ? = inconclusive; · = no result shown; [ ] = dose if it differs, or a comment. Compounds with a hit are over-represented: about 2.6% of the library has one in this group of screens. Unless noted, the call rests on the fitted dose curve; in most records, active means well fitted curve in the direction sought with a large enough effect; inconclusive means small, poorly fitted or top-dose-only effect, or another doubt; inactive means no such curve, though single readings can be large; an effect the other way counts as inactive or inconclusive.
SMILES,UbGFP stabilizer,HBB splice mod,Bst PK mod,GFP derepression,Luciferase inh
Cc1cc(C(=O)Nc2ccc3c(c2)OCCO3)c(C)o1,-6%,-1%,i,-2%,16µM*
Cc1nnc(NC(=O)C2CCCO2)s1 (centres undefined),4%,·,>57,1%,0%
COCCNC(=O)c1noc2c1CCc1cc(OC)ccc1-2,3%,0%,·,2%,13µM*
CS(=O)(=O)N1CCC2(CCCN(c3ncccn3)C2)CC1,6%,1%,·,-2%[9.22 µM],2%[11.4 µM]
Cn1c(=O)c(-c2cc(F)cc(F)c2)nc2cnc(Oc3cccc(Cl)c3)nc21,-6%,-1%,·,5%[9.22 µM],1%[11.4 µM]
CC1(C)OC(C(O)(c2cccc3c2oc2ccccc23)c2cccc3c2oc2ccccc23)C(C(O)(c2cccc3c2oc2ccccc23)c2cccc3c2oc2ccccc23)O1 (centres undefined),·,4%[9.22 µM],·,·,·
O=C(c1ccc2c(c1)OCO2)N1CCN(c2ccccc2)CC1,-2%,-3%,>57,3%,0%
CCC1CCc2c(sc(NC(=O)c3ccoc3C)c2C(N)=O)C1 (centres undefined),-7%,-2%,·,-3%,13µM*
CC(C)[C@@H]1OC(=O)C=CC=CC=CC=CC=CC[C@@H](O)[C@H](C)[C@@H](O)C[C@H](O)C[C@H](O)C[C@H](O)C[C@H](O)C[C@H](O)C[C@H](O)C=C[C@@H]1C,2%[9.17 µM],1%[9.22 µM],·,7%[9.22 µM],1%[11.4 µM]
CNc1cc(C)nc(-n2nc(C)cc2C)n1,6%,4%[0.369 µM],>57,?,-9%
COCCn1c(=O)c(-c2ccc(OC)cc2)nc2cnc(N3CCN(C)CC3)nc21,-4%,1%,·,3%[9.22 µM],2%[11.4 µM]
O=C1/C(=C/Nc2ccc3c(c2)OCO3)CCc2ccccc21,-3%,-2%,·,3%,0.63µM*
Cc1ccc(NC(=O)c2cc(C)on2)cc1,2%,-1%,·,1%,16µM*
Nc1ccc2c(c1)CCC2=O,7%,8%,i,0%,13µM*
CCOCC(=O)Nc1nc2ccc(OC)cc2s1,4%,3%,·,9%,?
S=C1N[C@H](c2ccccc2)N[C@H](c2ccccc2)S1,-8%[9.17 µM],0%[9.22 µM],·,13%[9.22 µM],1%[11.4 µM]
CCOC(=O)CCn1nc(-c2ccc(Cl)cc2)cc1N,-5%,-3%,·,0%,-2%
COc1ccc(-c2cc(CCCC(=O)NCCc3ccc(OC)cc3OC)no2)cc1,·,0%[0.369 µM],>57,0%,-10%
O=S(=O)(c1cccc(-c2nc3ccccc3s2)c1)N1CCCC1,3%,0%,>57,0%,-5%
O=C(O)CC12C[C@H]3C[C@@H](CC(O)(C3)C1)C2,-2%[9.17 µM],3%[9.22 µM],·,2%[9.22 µM],-1%[11.4 µM]
Cc1cc(N)n2ncc(-c3ccccc3)c2n1,-2%,·,4.8*,-5%,25µM*
N=c1ccn2c(n1)O[C@@H]1[C@@H](O)[C@H](CO)O[C@H]12,2%,-1%,·,-2%,0%
Nc1nc2ccc(N3CCOCC3)cc2s1,1%,1%,i,3%,16µM*
N#Cc1cccc(-c2nccc(NCc3cccnc3)n2)c1,-5%,-1%,·,0%[9.22 µM],0%[2.29 µM]
CCC(=O)Nc1cc2nn(-c3ccc(OC)cc3)nc2cc1C,-3%,·,3.4*,1%,1.3µM*
SMILES,UbGFP stabilizer,HBB splice mod,Bst PK mod,GFP derepression,Luciferase inh
Cc1ccc(C(=O)/C=C/Nc2ccccn2)cc1,·,·,0.75*,3%[20.6 µM],0.4µM*
Cc1cccc(CNc2cc(-c3c(C)noc3C)ncn2)c1,9%,1%,·,-1%[9.22 µM],1%[2.29 µM]
CC1CCc2nc(NC(=O)c3ccco3)sc2C1 (centres undefined),0%,0%,1.2*,4%,2µM*
CCCCCOc1ccc(CN2CCOCC2)cc1Cl,-5%,0%[57.5 µM],·,4%,25µM*
COc1ccc(-c2cn3ccccc3n2)cc1OC,10%,3%[1.84 µM],6.5*,0%,3.2µM*
N#Cc1cccc(-c2cncnc2-n2ccnc2)c1,2%,0%,·,-3%[9.22 µM],1%[2.29 µM]
CC1CCc2c(sc3nc(SCC(=O)NCc4ccco4)nc(N)c23)C1 (centres undefined),3%,-6%[57.5 µM],i,2%,13µM*
COc1ccc(NC(=O)c2ccccc2NS(C)(=O)=O)cc1OC,4%,5%,>57,3%,?
CC(C)[C@@H](OCc1ccccc1)[C@H](C)/C=N\O[C@@H](C)c1cn([C@H](CO)Cc2ccccc2)nn1,·,2%[9.22 µM],·,·,0%[11.4 µM]
Oc1ccccc1-c1nnc(COc2ccccc2)o1,13%,-1%,·,21%,-19%
CN(C)c1ccc(NC(=O)CN2CCN(S(=O)(=O)c3cc(Cl)ccc3Cl)CC2)cc1,11%,0%,9.4*,4%,0%
CN(C)CCCSc1ccccc1NC(=O)/C=C\c1ccccc1,-4%,·,·,0%,-10%
COCCn1cnc2c(c1=O)c1nc3ccccc3nc1n2/N=C/c1cccc(OC)c1OC,·,1%[0.369 µM],3.6*,2%,5%
Cc1cc(C(=O)Nc2ccccn2)no1,-1%,-1%,>57,8%,-19%
CCOc1ccc2nc(NC(=O)Nc3cccs3)sc2c1,11%,0%,·,·,0.63µM*
C=CCSc1nnc(-c2ccc(Cl)cc2Cl)o1,-16%[9.17 µM],-1%[0.0738 µM],·,0%,7.9µM*
CC(=O)[C@@H](C)CCO[C@@]1(C)OCC[C@@H]1C,-8%[9.17 µM],-1%[9.22 µM],·,2%[9.22 µM],-2%[11.4 µM]
Cc1noc(C)c1-c1nc(N2CCN(C)CC2)c2ccccc2n1,-7%,1%,·,2%[9.22 µM],0%[2.29 µM]
COc1ccccc1C(=O)Nc1cccc(-c2cn3ccsc3n2)c1,5%,-1%,?,2%,13µM*
CN(c1cccc(NC(=O)COc2ccccc2)c1)S(C)(=O)=O,-2%,0%,>57,-3%,?
Cc1cc2nc(SCCN3CCCC3)[nH]c2cc1C,-12%,0%,·,2%,-9%
O=C(Nc1ccccc1)Nc1cccc2cccnc12,-5%,1%,·,-1%,20µM*
NNC(=O)CS(=O)(=O)Nc1ncccn1,-4%[9.17 µM],3%[9.22 µM],·,7%[9.22 µM],1%[11.4 µM]
Oc1ccccc1OCc1nc2ccccc2s1,3%[9.17 µM],2%[0.0738 µM],·,0%,20µM*
Cc1ccccc1C(=O)Nc1ccccc1,7%,-2%,·,3%,-19%
SMILES,UbGFP stabilizer,HBB splice mod,Bst PK mod,GFP derepression,Luciferase inh
Cc1cc(C(=O)CN2C(=O)c3ccccc3S2(=O)=O)c(C)n1CC1CCCO1 (centres undefined),7%,0%[57.5 µM],·,8%,16µM*
CCCc1cc2c(n1Cc1ccc(OC)cc1)C(C)C1CN(C(=O)c3ccccc3)C(C)(C(=O)OC)C21 (centres undefined),·,0%,·,·,·
COc1cccc(-n2nnc3c(=O)n(Cc4ccc(Cl)cc4)cnc32)c1,-7%,0%[1.84 µM],>57,6%,1%
C1CCCC1,·,1%,·,·,·
Cc1cc2nc(SC(C)C(=O)O)[nH]c2cc1C (centres undefined),-3%,0%,·,-2%,10µM*
Cc1nc2nc(-c3ccccc3)cn2nc1C,5%,-1%,i,-1%,13µM*
Cc1ccc(-c2cc(C(=O)NCC3CCCO3)no2)cc1 (centres undefined),7%,0%,i,-5%,13µM*

# Bioassay records (PubChem BioAssay)
